HEK cytotox = cytotoxic compounds in HEK 293 cells | HEK 293 viability, ATP luminescence (CellTiter-Glo), 48-72 h | Potency, µM (titrated, usually from 115 µM), for inactives: top-dose activity change, negative = cytotoxicity, actives largely listed as inhibitors | actives 6.6% (n = 94,000) | AID 1345083; also: % is scaled to controls: 0 for no effect and ±100 for the full control effect; nearly all actives have a fitted effect of over 60% in size
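250 HEK 293 cells/well; compound by pintool; incubated 48 or 72 hr at 37 degree Celsius; CellTiter-Glo added, 10 min RT, luminescence imaged.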
NIH3T3 tox = NIH 3T3 cell cytotoxicity; NIH 3T3 viability, CellTiter-Glo ATP luminescence, 48-72 h; Potency, µM (series often up to 96.7 µM), for inactives: top-dose activity change, negative = cytotoxicity, actives largely listed as inhibitors; actives 4.3% (n = 94,000); AID 1345082; also: % is scaled to controls: 0 for no effect and ±100 for the full control effect; nearly all actives have a fitted effect of over 55% in size
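Cytotoxicity is measured as loss of cellular ATP: NIH 3T3 cells (400/well) are exposed to compound for 48 or 72 hr at 37 °C, then CellTiter-Glo luminescence is imaged after 10 min at room temperature.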
FLuc inh-1 = Photinus pyralis luciferase inhibition; P08659; purified P. pyralis luciferase, luminescence, biochemical; actives 2.5% (n = 76,000); Potency, µM (titrated, usually from 115 µM), usual class: inhibitors; also: % is scaled to controls: 0 for no effect and ±100 for the full control effect; nearly all actives have a fitted effect of over 65% in size
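Biochemical qHTS: compound (6-point titration) added to 10uM D-luciferin plus 10uM ATP in Tris acetate pH 7.5 buffer with Mg, Tween-20 and BSA, then purified enzyme at 10nM; light output imaged.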
NPR1 antag = blocks ANP-stimulated signaling of human Npr1 receptor | P16066 | HEK293 hNpr1 GloSensor cGMP, ANP-stimulated luminescence | Potency, µM (titrated, usually from 46.3 µM), for inactives: at the top dose activity change, negative = inhibition, usual class: inhibitors | actives 1.6% (n = 76,000) | AID 1347048; calls by dose curve; also: % is scaled to controls: 0 for no effect and ±100 for the full control effect; nearly all actives have a fitted effect of over 60% in size
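HEK293 cells stably expressing human Npr1 and cGMP GloSensor pGS-40F, loaded 2 h with 2% GloSensor reagent, given compound 30 min at room temperature. Luminescence read before and 20 min after 0.1 nM hNppA.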
GPT2 inh = inhibitors of human GPT2 alanine aminotransferase | Q8TD30 | Recombinant GPT2, coupled pyruvate oxidase/HRP Amplex Red fluorescence | Potency, µM (series often up to 57.7 µM), without a hit: at the top dose activity change, negative = inhibition, actives largely listed as inhibitors | actives 0.25% (n = 100,000); also: % is scaled to controls: 0 for no effect and ±100 for the full control effect; nearly all actives have a fitted effect of over 60% in size
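Fluorescence read-out: pyruvate from GPT2 turnover coupled to pyruvate oxidase, HRP and Amplex Red (0.2mM ThPP, 0.2U/mL PO and HRP, 50uM Amplex final). Substrates 250uM a-KG, 2mM L-alanine; enzyme 10ng/uL; 30 min RT.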
FLuc SDR no ATP = firefly luciferase binding stabilization, ATP absent. shares compounds with FLuc inh-1. Purified FLuc-C-HiBiT, Nano-Glo HiBiT luminescence, no ATP. Potency, µM (doses to about 32.7 µM), inactives show at the top dose activation (signal gain), most hits filed as activators. actives 7.8% (n = 1,300). AID 1963318; also: nearly all actives have a fitted effect of over 55% in size
FLuc SDR ATP = firefly luciferase binding stabilization, ATP added; shares compounds with FLuc inh-1; actives 8.7% (n = 1,300); purified FLuc-C-HiBiT + ATP, HiBiT complementation luminescence; Potency, µM (doses to about 32.7 µM), inactives show top-dose activation (gain of signal), usual class: activators;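 also: signal reports ligand binding via conformational change of the enzyme rather than luciferase catalysis; % of control where 0% means no effect; nearly all actives have a fitted effect of over 55% in size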
FLuc inh-2 = blocks firefly luciferase enzymatic activity. purified FLuc-C-HiBiT enzyme, luciferin luminescence. Potency, µM (highest dose often 32.7 µM), for inactives: at the top dose activity change, negative = inhibition, actives largely listed as inhibitors. shares compounds with FLuc inh-1. AID 1963320. actives 42% (n = 1,300); also: % is scaled to controls: 0 for no effect and ±100 for the full control effect; nearly all actives have a fitted effect of over 70% in size
* marks the source's active call; other numbers are inactive results; i = inactive; ? = inconclusive; · = no result shown; [ ] = remark or other dose. In the library only some 10% were active in any assay of this set; here they are far more common. Unless noted, calls follow the shape of the dose curve; as a rule, active = well fitted curve in the direction sought with a large enough effect; inconclusive = small, poorly fitted or top-dose-only effect, or another doubt; inactive = no such curve, though single readings can be large; an effect the other way counts as inactive or inconclusive. Potency is read from the fitted curve at half-maximal effect.

SMILES	HEK cytotox	NIH3T3 tox	FLuc inh-1	NPR1 antag	GPT2 inh	FLuc SDR no ATP	FLuc SDR ATP	FLuc inh-2
c1c(-c2nc(C3CCOC3)no2)sc2c1CCCC2 (centres undefined)	?	?	0.63µM*	8.9µM*	i	21%	?	5.6µM*
COc1ccc2c3c1CN(C(=O)N(C)C)CC3=CC(C)(C)CO2	?	-31%	·	·	·	·	·	·
COc1ccc(-c2cc3nc4c(c(=O)n3[nH]2)CN(C(=O)Cc2ccccc2)CC4)cc1	3%	-7%	?	4%	i	·	·	·
O=C(CC1CCCC1)N1CCC(N2CC3CC(C2)[C@H]2CCCC(=O)N2C3)CC1 (some centres undefined)	0%	i	i	-2%	?	·	·	·
COc1ccc(-c2nc3ccccc3s2)cc1NC(=O)COc1ccc(C)cc1	·	·	·	·	·	9%	6%	-11%
Cc1ccc(-c2cc3c(=O)n(CCNC(=O)c4ccccc4F)ccn3n2)c(C)c1	?	-18%	6.3µM*	-13%	i	?	?	7µM*
O=C(NCCc1ccccc1Cl)c1ccc2c(c1)nc1n2CCOC1	·	·	·	·	·	?	?	7µM*
O=C1CCN(S(=O)(=O)c2ccccc2)CCCN(C(=O)c2ccco2)CCN1	4%	-3%	i	1%	i	·	·	·
COc1ccccc1NC(=O)CN1C(=O)CC(c2ccc(C)c(C)c2)=Nc2ccccc21	·	·	·	·	·	19%	15%	?
O=C1c2cnc(-c3cccc(CO)c3)nc2OCCN1c1cccc(C(F)(F)F)c1	?	18µM*	11µM*	?	2%[88.5 µM]	16%[49.3 µM]	14%[49.3 µM]	?
Fc1cccc(-c2cc(-c3cn[nH]c3)c3cncn3c2)c1	?	?	i	-13%[70.6 µM]	0%[88.5 µM]	·	·	·
CC(C)(C)c1nc(C(=O)N2CCN(c3ncccn3)CC2)n2ccccc12	?	?	·	·	-17%	·	·	·
CN(Cc1ccsc1)Cc1ccc(C2CCCCO2)o1 (centres undefined)	-24%	?	i	5%	i	·	·	·
O=C(Cc1ccccc1)N1CCC2(CC1)CN[S+](=O)([O-])c1ccccc1N2	-1%	-10%	i	0%	-2%	·	·	·
CC(C)CN1C(=O)c2cccn2CC1CNC(=O)c1ccnn1C (centres undefined)	0%	-4%	i	4%	1%	·	·	·
O=C(c1ccco1)N1CCN(C(=O)c2nnn3c2COC(c2ccccc2)C3)CC1 (centres undefined)	-29%	-12%	i	-21%	i	·	·	·
c1ccc(-c2noc(-c3nc(C4CC4)no3)n2)cc1	?	-6%	2.5µM*	?	i	17%	19%	?
CC(C)(CC(=O)O)CC(=O)N1Cc2[nH]cnc2C[C@H]1c1nc(Cc2ccccc2)no1	1%[172 µM]	0%[174 µM]	i	14%[70.6 µM]	-3%[88.5 µM]	8%[49.3 µM]	7%[49.3 µM]	-2%[49.3 µM]
Cc1ccc(C(=O)NC2CC2)cc1-c1ccc2[nH]ncc2c1	·	·	·	·	·	17%	12%	-16%
CNc1ccc2cc(-c3nc4ccc(C(=O)O)cc4s3)ccc2c1	·	·	·	·	·	1.1µM*	0.014µM*	0.007µM*
COc1ccccc1CN(C)[C@H]1[C@H](Oc2ccccn2)C[C@@H]2CC(C)(C)OC[C@]21O	?	-26%[46.1 µM]	·	·	3%[27.3 µM]	·	·	·
CC(C)(C)NS(=O)(=O)c1ccccc1-c1ccc(Cn2ccnc2)cn1	-5%	-25%	i	-1%	2%	·	·	·
CN1c2cc(C(=O)Nc3ccc(C(N)=O)cc3)ccc2C(=O)N2CCCCCC21 (centres undefined)	?	?	i	0%	-7%	·	·	·
Oc1ccccc1CN1CCNc2cc(Nc3ccccc3)ncc2C1	28µM*	32µM*	5.6µM*	-25%[70.6 µM]	3%[88.5 µM]	17%	12%	?
c1ccc(-c2ccnc(NCCc3c[nH]c4ccccc34)n2)nc1	?	?	8.9µM*	-27%	-4%	16%	12%	?
SMILES	HEK cytotox	NIH3T3 tox	FLuc inh-1	NPR1 antag	GPT2 inh	FLuc SDR no ATP	FLuc SDR ATP	FLuc inh-2
c1ccc(COc2cccc(-c3nc4ccccc4s3)c2)cc1	·	·	·	·	·	26%	18%	5µM*
COc1ccc(-c2cc3nc4c(c(=O)n3[nH]2)CN(C(=O)NCc2ccco2)CC4)cc1	?	?	7.1µM*	-2%	i	?	14%	11µM*
Cc1cccc(NC(=O)N2CCC(c3cc(-c4cccc(C)c4)n[nH]3)CC2)c1	?	?	i	-15%	?	·	·	·
COc1ccc2cc(C3CN(C(=O)c4cccc(CO)c4)CCO3)ccc2c1 (centres undefined)	28µM*	?	0.56µM*	10µM*	-8%	?	?	2.5µM*
CCOCC1(C)COc2ccc(C(=O)Nc3ccccc3)cc2N1 (centres undefined)	?	?	10µM*	-4%[70.6 µM]	-14%[88.5 µM]	22%[49.3 µM]	13%[49.3 µM]	?
COC(=O)N1CCC(c2nn(-c3ccc(F)cc3)c(=O)[nH]2)CC1	-15%[172 µM]	-19%[138 µM]	i	-1%[70.6 µM]	-1%[88.5 µM]	·	·	·
O=C(C1CCCC1)N1CC2(CCN(Cc3ccccn3)C2)Cc2ccccc21 (centres undefined)	?	?	·	·	-13%	·	·	·
O=C(NCCCn1nccc1C1CC1)c1ccccc1C1CCNC1 (centres undefined)	2%	-7%	i	-1%	1%	·	·	·
O=C1c2cnc(-c3cccc(C(F)(F)F)c3)nc2OCCN1CC1CC1	?	?	3.2µM*	?	5%[88.5 µM]	?	?	9µM*
CNC(=O)[C@@H]1C[C@@H](N)CN1C(=O)c1cnn(-c2ccccc2OC)c1	-8%	0%	i	-6%	i	·	·	·
O=C(c1ccccn1)N1CCC2(CCCN(Cc3ccc(F)cc3)C2=O)C1 (centres undefined)	-19%	-15%	i	-1%	?	·	·	·
COc1ccc(C(=O)Nc2cccc(-c3nnc4n3CCCC4)c2)cc1OC	?	i	i	-1%	i	·	·	·
O=C(CCc1nc2ccccc2s1)N1CCN(C(=O)c2ccco2)CC1	-10%	-9%	i	-2%	1%	·	·	·

Screening data from PubChem BioAssay.
